According to PubChem BioAssay (NCI):
Where “and” joins values, the source holds several entries; their conditions need not be identical. Equal values may be shown once. The panel holds about 79,000 compounds, 15% with a hit somewhere; the sample as a whole holds those more often. A number with no mark means an inactive call. Calls of active or inactive are those of the source. Rule as the data show it: active = growth inhibition above about 70%; inactive = the rest.

Tests used:
[1] = NCI Yeast Anticancer Drug Screen. Data for the rad50 strain (AID 155);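 also: 0% = growth of vehicle-only cultures of the same strain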; settings: S. cerevisiae rad50 strain growth inhibition, stronger effect = higher value; at 50.0 µM unless noted
In short: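 DNA repair mutant yeast, compound exposure, growth read-out; inhibition is taken relative to vehicle.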

[2] = NCI Yeast Anticancer Drug Screen. Data for the mec2-1 strain (AID 157); settings: S. cerevisiae mec2-1 strain, stronger effect = higher value; at 50.0 µM unless noted
In short: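 Cells of the genetically defined mec2-1 yeast strain are incubated with test compound. Inhibition of growth is calculated against vehicle-treated controls.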

[3] = NCI Yeast Anticancer Drug Screen. Data for the sgs1 mgt1 strain (AID 161);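 also: 0% = growth of cultures given vehicle only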; settings: S. cerevisiae sgs1 mgt1 strain, stronger effect = higher value; at 50.0 µM unless noted
In short: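 Mutant yeast exposed to compound; growth scored against vehicle-only wells.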

[4] = NCI Yeast Anticancer Drug Screen. Data for the cln2 rad14 strain (AID 165);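 also: 0% = growth equal to vehicle treated cultures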; settings: S. cerevisiae cln2 rad14 strain, stronger effect = higher value; at 50.0 µM unless noted
In short: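 The screen exposed genetically defined yeast (cln2 rad14) to test compounds and scored growth inhibition relative to vehicle-treated controls.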

[5] = NCI Yeast Anticancer Drug Screen. Data for the bub3 strain (AID 167); settings: S. cerevisiae bub3 mutant strain, stronger effect = higher value; at 50.0 µM unless noted
In short: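 In this screen, a yeast mutant lacking normal mitotic checkpoint function is challenged with compound. Relative growth versus vehicle gives the inhibition value.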

[6] = NCI Yeast Anticancer Drug Screen. Data for the mlh1 rad18 strain (AID 175); settings: S. cerevisiae mlh1 rad18 strain growth inhibition, stronger effect = higher value; at 50.0 µM unless noted
In short: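 Compound-treated yeast growth, normalised to vehicle controls. Strain bears defined DNA repair mutations.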

| Structure (SMILES) | growth inhibition [1] | growth inhibition [2] | growth inhibition [3] | growth inhibition [4] | growth inhibition [5] | growth inhibition [6] |
| --- | --- | --- | --- | --- | --- | --- |
| Cn1cnc2ncnc(Cl)c21 | 1.85% | -3.45% | 9.8% | -19.1% | -52.1% | -26.9% |
| C/C=C1\CC2C=CC1C2 (centres undefined) (tested in a mixture with another compound) | 5.35% | -15.4% | 3.25% | 0.5% | 11.6% | 8.15% |
| O=C(c1ccccc1)c1cccc(C(=O)c2ccccc2)c1 | -2.1% | -11.3% | -12.9% | 4.65% | 7.35% | -16.6% |
| O=C1CSC(c2ccc([N+](=O)[O-])cc2)N1c1ccc(-n2c(-c3ccccc3)nc3ccccc3c2=O)cc1 (centres undefined) | 2.5% | -10.2% | 15.2% | -10.5% | 30% | 13.2% |
| C=C(COc1ccc(OC)cc1)C(C)(C)C | 18.9% | 13.3% | -17.4% | -14.4% | 14.7% | -19.5% |
| CCOC(=O)c1[nH]c(C)c(C#N)c1C | -34.4% | -26.6% | -12.7% | -34.6% | -20.8% | -19.1% |
| O=[N+]([O-])c1cc(N(c2ccccc2)c2ccccc2)c(Cl)cc1Cl | -8.35% | -16.1% | -27.1% | -2.55% | 5.5% | -3% |
| COc1ccc2[nH]c3c(C)c4c(c(C)c3c2c1)CN(C)C=C4 | 45.6% | 48.2% | 62.7% | 21.2% | 65.8% | 8.95% |
| CCCCC1(CC)COC(=O)N(C)C1 (centres undefined) | 10.8% | 4.95% | 0.65% | -7.6% | 18% | 3% |
| O=CC(CO)C(C=O)n1ncc2ccccc21 (centres undefined) | 30.2% | 7.7% | 28.3% | 9.55% | 13.3% | 30.8% |
| Cc1ccc(S(=O)(=O)CCN2CCN(C)CC2)cc1 | 8.6% | -9.25% | -12.7% | -26% | -2.65% | 1.05% |
| OCC(O)Cc1ccccc1 (centres undefined) | -7% | -12.8% | 3.2% | -13.1% | -1.8% | 5.05% |
| O=C(Nc1ccc(O)cc1)c1ccc([N+](=O)[O-])cc1 | -1.75% | 6.6% | 3.35% | 0.05% | 9.05% | -2.2% |
| CCN(CCNS(C)(=O)=O)c1ccc(N)c(C)c1 | -15.3% and -11.2% | -17.2% and -6.1% | -23.1% and -14.5% | 1.5% and -19.1% | -17.9% and 1.95% | -4.05% and 6.35% |
| OCC1=CC(O)C2C=COC(OC3OC(CO)C(O)C(O)C3O)C12 (centres undefined) | -15.9% | -24.6% | -19.1% | -6.45% | -32% | -31.1% |
| O=C1c2ccccc2C(=O)N1c1ccc(Cc2ccc(N3C(=O)c4ccccc4C3=O)cc2)cc1 | -11.7% | 10.1% | -2.6% | 42.9% | -0.2% | 14.7% |
| O=C(O)c1nc(-c2ccccc2)ncc1-c1nnnn1-c1ccccc1 | -37.7% | 3.75% | -21.9% | 4.7% | -18.7% | -7.1% |
| Cn1c(=S)[nH]c2c(Cl)cc(Cl)cc2c1=O | -40.4% | -30.6% | -7.1% | -13.9% | -27.7% | -51.9% |
| COc1ccc(/C=C/c2ccc(OC)cc2)cc1 | 13.3% | -8.1% | 0.6% | -13.4% | 8.7% | 5.8% |
| Cc1cc(O)c(C)c(C)c1O | -4.1% | -12.6% | -6.95% | -12.4% | 4% | 8.85% |

| Structure (SMILES) | growth inhibition [1] | growth inhibition [2] | growth inhibition [3] | growth inhibition [4] | growth inhibition [5] | growth inhibition [6] |
| --- | --- | --- | --- | --- | --- | --- |
| Nc1ccc(C(=O)O)cc1N | 17.5% | 46.6% | 15.4% | 15.3% | 1.45% | 45.5% |
| O=C(C/C(=N/O)c1ccccc1)c1ccccc1 | -14.7% | -4.65% | -8.5% | 15.4% | 5.35% | -1.8% |
| N#C/C(=C\c1ccc(Cl)cc1Cl)C(=O)N/N=C/c1ccc(Cl)cc1Cl | 62.8% | 37.8% | 27.8% | 58.2% | 98% (active) | 23.6% |
| CCOC(=O)c1c(C(=O)OCC)c2cccn2c2c1cnn2-c1ccccc1 | -0.85% | 1.65% | 5.1% | 5.55% | -20.8% | -2.55% |
| CN(CCOC(=O)Nc1ccccc1)N=O | 9.35% | -9.35% | 0.75% | -15.4% | 7.7% | -3% |
| c1ccc(C2(c3ccc(C4(c5ccccc5)Oc5ccccc5S4)[nH]3)Oc3ccccc3S2)cc1 (centres undefined) | 20.4% | -12.2% | -4.4% | 11.6% | -16.7% | 20.2% |
| CCOC(=O)C(CC(C)C)NC(=O)c1c2nc3c(C(=O)NC(CC(C)C)C(=O)OCC)cc(NC(C)=O)c(C)c3oc-2c(C)c(=O)c1N (centres undefined) | 8.4% | 34.5% | 34.6% | -4.95% | -6.5% | 48.8% |
| c1ccc2nc3c(cc2c1)NCC3 | -2.3% | 5.15% | -14.4% | -22.6% | -8.25% | -20.9% |
| Nc1sc(=S)[nH]c1-c1ccccc1 | 20.1% | 10.7% | -24.9% | -30.8% | -11% | 11.1% |
| OCC(O)COc1ccc(F)cc1 (centres undefined) | 19.7% | -16.2% | -0.15% | 4.55% | -6.25% | -12.1% |
| Cc1ccc(N2CC(=O)N3CCCC(C)N3C(=O)C2)cc1 (centres undefined) | 26% | 8.85% | 14.8% | 15.8% | 7.05% | 10.4% |
| C=C(C)C(C)/C(C)=N/NC(N)=O (centres undefined) (tested in a mixture with another compound) | 6.85% | 3.3% | -5.75% | 10.4% | 10.6% | -15.8% |
| C=C1OC(n2cnc3c(=N)n(O)cnc32)C2OC(C)(C)OC12 (centres undefined) | -3.6% | 4.75% | 13.2% | -16.4% | 1.9% | -16.5% |
| CC(=O)NC(C(=O)O)C(C)C (centres undefined) | 6.4% | -0.75% | -4.55% | -4.2% | 0.85% | 6.7% |
| CCOC(=O)c1sc(C(=O)O)cc1-c1cccs1 | 3.9% | 9.65% | 11.5% | -5.6% | -10.6% | 15% |
| COc1ccc2c3c(ccc2c1)[C@@H]1C/C(=C(\OC(C)=O)C(F)(F)F)C(=O)[C@@]1(C)CC3 | -0.85% | -4.85% | 0.4% | 20.8% | -11.2% | 20.3% |
| O=C(O)C(=O)Nc1ccccc1 | -4.45% | -15.5% | -5.5% | -34.8% | 1.65% | -5.8% |
| Nc1ccccc1SC1CC(=O)N(c2ccc3c(c2)OCO3)C1=O (centres undefined) | 6.55% | 8.85% | 20.4% | 16.4% | 8.35% | 16.3% |
| O=c1c2cccnc2nc2ccc3c[nH][nH]c3c12 | -23.8% | -24.6% | -0.55% | -14.6% | -18.3% | 8.65% |
